Test systems include SN12C renal; UO-31 renal; TK-10 renal; ACHN renal; CAKI-1 renal; A498 renal; CCRF-CEM leukemia; MOLT-4 leukemia; SR leukemia.
Assay in all cases: NCI-60 one-dose screen, 48 h (100 = growth as untreated, 0 = no growth, -100 = all killed)
What all share (settings): 10 µM

Structures are written as SMILES. About 83,000 compounds went through this panel and 20% of them were active in at least one assay; those are over-represented in the sample as a whole.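 Method: cells in 96-well plates; compound added at one concentration; 48 h incubation; percent growth measured; values under 10 scored active.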 Values without a mark were called inactive. Active and inactive are the calls of the source.

Take `COC(=O)C(C(C[N+](=O)[O-])c1ccccc1)=P(c1ccccc1)(c1ccccc1)c1ccccc1` (stereo not given): the growth in the experiment on SN12C renal is 100%; with UO-31 renal it was 73.1%; in the experiment on TK-10 renal, 97.2%; with ACHN renal, 93.9%; in the experiment on CAKI-1 renal it was 84.3%; in the experiment with A498 renal, 59.8%. The growth is 77.1% in the experiment with CCRF-CEM leukemia, 90.3% in the experiment with MOLT-4 leukemia and 14.6% with SR leukemia.

Turning to `O=C(Nc1cccc(-n2cc(-c3ccncc3)c(-c3cc(O)cc(Cl)c3)n2)c1)c1cc(C(F)(F)F)cc(C(F)(F)F)c1`, the growth was 50.3% in the experiment with SN12C renal; 49.1% in the experiment on UO-31 renal; 73% with TK-10 renal; 37.7% in the experiment with ACHN renal; 58.5% in the experiment on CAKI-1 renal; 40.3% with A498 renal. For the same compound, the figures for the growth with CCRF-CEM leukemia, in the experiment on MOLT-4 leukemia and in the experiment on SR leukemia were 26.9%, 19.5% and 3.15% (active), respectively.

In the case of `COc1ccc(OC)c(NC(=O)c2sc3nc4c(cc3c2N)C(=O)CCC4)c1`, the growth is 95.5% with SN12C renal; 84.7% in the experiment with UO-31 renal; 98% in the experiment with TK-10 renal; 106% with ACHN renal; 86.3% in the experiment on CAKI-1 renal; 3.5% (active) in the experiment on A498 renal. In addition, the growth is 84.4% with CCRF-CEM leukemia, 93.1% in the experiment on MOLT-4 leukemia and 73.7% in the experiment on SR leukemia.

On to `CCC(=O)N1C/C(=C/c2ccc(OC)cc2)C(=O)/C(=C/c2ccc(OC)cc2)C1`, for which the growth in the experiment on SN12C renal is 27.4%; in the experiment with UO-31 renal, -7.25% (active); in the experiment on TK-10 renal, 70.3%; in the experiment with ACHN renal, 28.4%; in the experiment on CAKI-1 renal, 13.1%; with A498 renal, 83.5%. Moreover, the growth with CCRF-CEM leukemia is -5.27% (active); in the experiment with MOLT-4 leukemia, 11%; with SR leukemia it was -11% (active).

Consider `O=S(=O)(Nc1ccccn1)c1ccc(N=Nc2ccc(O)c3ncccc23)cc1`, for which the growth was 5.49% (active) in the experiment with SN12C renal; -24.1% (active) in the experiment with UO-31 renal; -1.22% (active) with TK-10 renal; -1.83% (active) with ACHN renal; -4.15% (active) with CAKI-1 renal; -11.5% (active) in the experiment on A498 renal. Moreover, the growth is 7.55% (active) in the experiment on CCRF-CEM leukemia, 4.77% (active) in the experiment with MOLT-4 leukemia and 0.457% (active) in the experiment with SR leukemia.

As for `N=C(N)c1ccc(-c2ccc(-c3cccs3)s2)cc1`, the growth was 85.9% with SN12C renal; 17.1% in the experiment on UO-31 renal; 67.8% in the experiment with TK-10 renal; 85.8% in the experiment with ACHN renal; 85.2% in the experiment on CAKI-1 renal; -25.9% (active) in the experiment with A498 renal. Moreover, the growth in the experiment on CCRF-CEM leukemia is -36.1% (active); in the experiment with MOLT-4 leukemia, -48.6% (active); in the experiment on SR leukemia, -35.6% (active).

`CSc1nn(-c2ccccc2)c2ncnc(Oc3ccc(C)cc3)c12`: the growth was 88.8% in the experiment with SN12C renal; 84.4% in the experiment with UO-31 renal; 94.2% in the experiment on TK-10 renal; 76% in the experiment with ACHN renal; 84.8% in the experiment with CAKI-1 renal; 67.8% with A498 renal. Also, the growth in the experiment with CCRF-CEM leukemia is 90.5%; in the experiment with MOLT-4 leukemia it was 94.9%; in the experiment on SR leukemia it was 91.8%.

Regarding `COc1ccc2c(c1)sc1nc(-c3ccccc3)c(-c3cccnc3)n12`, the growth is 98.2% in the experiment with SN12C renal; 95.2% with UO-31 renal; 116% in the experiment with TK-10 renal; 97.7% in the experiment with ACHN renal; 81.2% in the experiment with CAKI-1 renal; 58.4% in the experiment on A498 renal. Further, the growth in the experiment with CCRF-CEM leukemia is 93.1%; with MOLT-4 leukemia it was 86.6%; with SR leukemia it was 86.6%.

Turning to `C/C(N)=C(\C#N)C(=O)c1ccccc1`, the growth is 106% with SN12C renal; 86.4% in the experiment with UO-31 renal; 106% in the experiment on TK-10 renal; 105% in the experiment on ACHN renal; 107% with CAKI-1 renal; 91.5% in the experiment on A498 renal. In addition, the growth with CCRF-CEM leukemia was 102%; in the experiment with MOLT-4 leukemia, 110%; in the experiment on SR leukemia, 112%.

As to `Fc1ccc2nc(-c3nc(-c4ccccc4)n4ccccc34)[nH]c2c1`, the growth in the experiment with SN12C renal is 16.9%; in the experiment on UO-31 renal, -32.9% (active); in the experiment with TK-10 renal, -30.2% (active); in the experiment on ACHN renal it was 10.1%; in the experiment with CAKI-1 renal it was -0.279% (active); in the experiment on A498 renal it was -16.8% (active). Also, the growth is 53.3% in the experiment with CCRF-CEM leukemia, 39.8% in the experiment with MOLT-4 leukemia and 38% in the experiment with SR leukemia.

With `COc1ccc(C2=Nc3c(C)nn(-c4ccccc4)c3NC(c3ccc(Oc4ccnc5cc(Cl)ccc45)c(OC)c3)C2)cc1` (stereo not given), the growth in the experiment with SN12C renal is 72.5%; in the experiment with UO-31 renal, 53%; in the experiment on TK-10 renal, 129%; in the experiment with ACHN renal, 76.4%; in the experiment on CAKI-1 renal, 70.8%; with A498 renal, 54.2%. Further, the growth was 71.2% in the experiment with CCRF-CEM leukemia, 51.4% with MOLT-4 leukemia and -0.699% (active) in the experiment on SR leukemia.

In the case of `COc1ccc(/C=C2/CN(C(=O)c3ccccc3F)C/C(=C\c3ccc(OC)cc3)C2=O)cc1`, the growth in the experiment on SN12C renal is 65.7%; in the experiment on UO-31 renal, 46.1%; in the experiment with TK-10 renal, 130%; with ACHN renal it was 65.2%; with CAKI-1 renal it was 67.6%; with A498 renal, 122%. Moreover, the figures for the growth in the experiment on CCRF-CEM leukemia, with MOLT-4 leukemia and in the experiment on SR leukemia were 4.22% (active), 23.5% and -23.2% (active), respectively.

As for `N=C(N)c1ccc(-c2ccc(-c3cccs3)s2)s1`, the growth in the experiment on SN12C renal was -74.9% (active); with UO-31 renal, -77.1% (active); in the experiment on TK-10 renal, -51.1% (active); with ACHN renal, 66.4%; in the experiment on CAKI-1 renal, -49% (active); with A498 renal, -32.6% (active). The growth with CCRF-CEM leukemia is -52.3% (active); in the experiment with MOLT-4 leukemia, -55.7% (active); with SR leukemia, -50.9% (active).

Take `COc1ccc(/C=C2/CN(CCC#N)C/C(=C\c3ccc(OC)cc3)C2=O)cc1`: the growth with SN12C renal was -57% (active); with UO-31 renal, -43.8% (active); in the experiment on TK-10 renal, 16.2%; in the experiment with ACHN renal, 8.83% (active); with CAKI-1 renal it was -19.4% (active); in the experiment with A498 renal, 56.3%. The growth in the experiment on CCRF-CEM leukemia is 0.103% (active); in the experiment with MOLT-4 leukemia, 3.59% (active); in the experiment on SR leukemia, -2.63% (active).

For `Cc1[nH]nc2c1C(c1cnn(C)c1)C(C#N)=C(N)O2` (stereo not given), the growth was 103% in the experiment on SN12C renal; 81.3% in the experiment with UO-31 renal; 102% in the experiment on TK-10 renal; 104% in the experiment with ACHN renal; 102% in the experiment with CAKI-1 renal; 69.9% with A498 renal. The growth with CCRF-CEM leukemia is 101%; in the experiment with MOLT-4 leukemia, 98.6%; in the experiment with SR leukemia, 89.3%.

For the origin of these results see PubChem BioAssay (NCI).
